Results as given in the supplement of paper PMC6555819.

How the values were obtained:
Assay in all cases: PBM binding z-score (relative to random genomic background probes); higher = stronger binding; sequences stand for … in GC…GCGATTGACAGCGTAGAATGAAGG
[1] = system: RARb homodimer (NR concentration 270 nM)
Procedure, shortened: (§1)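 Custom Agilent 4×180K protein-binding microarrays carried double-stranded probes. Their 34-nt variable regions held direct-repeat seeds, single-nucleotide variants, half-site ablations and random human genomic background sequences. Arrays were incubated 1 h with ligand-free nuclear receptor dimers in PBS pH 7.4, 2% milk, 0.02% Triton X-100, 1 mM DTT, 0.2 mg/mL BSA and 0.4 mg/ml salmon testes DNA. Antibodies against each partner (one per run) detected binding, and scanned fluorescence was regression-normalized. Binding z-scores use random background probes as reference.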

[2] = system: RARg:RXRa (NR concentration 270 nM, RXRa partner concentration 90 nM)
Procedure, shortened: as §1

[3] = system: RARg homodimer (NR concentration 270 nM)
Procedure, shortened: as §1

[4] = system: RXRa DBDmut IVT, anti-RXR (DBD mutation: RXRa K156A/R161A, NR concentration 90 nM)
Procedure, shortened: as §1

[5] = system: RXRa homodimer (NR concentration 180 nM)
Procedure, shortened: as §1

[6] = system: THRa:RXRa (NR concentration 90 nM, RXRa partner concentration 90 nM)
Procedure, shortened: as §1

[7] = system: THRa homodimer (NR concentration 90 nM)
Procedure, shortened: as §1

[8] = system: VDR homodimer (NR concentration 270 nM)
Procedure, shortened: as §1

Sequence | PBM binding z-score [1] | PBM binding z-score [2] | PBM binding z-score [3] | PBM binding z-score [4] | PBM binding z-score [5] | PBM binding z-score [6] | PBM binding z-score [7] | PBM binding z-score [8]
CGAACTAGGTCAAGGACAGAGAATCTCCGCACGC | 2.93 | 3.95 | 4.67 | 1.52 | 2.61 | 2.74 | 1.79 | 0.0808
AGTCAAAGTTCAGGACGAGGCAACGTAAAGCACG | 2.9 | 3.86 | 4.55 | 3.06 | 2.86 | 2.76 | 0.753 | 1.61
GCGAATGGGGCATCAGCAGGTTACCATAACTTAA | 0.462 | 0.664 | 0.351 | 0.119 | 0.257 | 0.795 | 0.03 | -0.224
TATACAGGGTCAAAGGCCACAGTACGAATGTCGA | 3.85 | 6.13 | 5.62 | 3.08 | 7.97 | 3.53 | 1.28 | 3.15
CGAATTAGGTCAGAACAGGACAGTGAAGGATGAT | 2.36 | 2.65 | 3.43 | 0.886 | 1.29 | 3.86 | 1.01 | 0.142
TCTACAGGGTCAAAGGCCAGAGTACGAATGTCGA | 3.2 | 5.47 | 5 | 3.16 | 6.72 | 3.48 | 0.454 | 2.55
ATCTCTAGGTAAGACTCAGTTCAGCGAAGAACGC | 0.706 | 0.274 | 0.294 | 0.439 | 0.4 | 0.927 | 0.802 | 1.48
GGAACGAGGGCATGCGAGTTGATAGCATGGCGAT | 0.608 | 1.21 | 1.6 | 2.03 | 0.847 | 2.7 | -0.777 | 1.97
TAGCCTAGGTCATTGGGCCAGTACAGTACGCATC | 3.02 | 3.95 | 4.57 | 1.77 | 3.3 | 2.91 | 0.878 | 1.28
ATCAAAAGGTCGACGAGGTGAGTATACACCGTTT | 3.3 | 4.4 | 4.08 | 1.52 | 4.69 | 3.9 | 1.05 | 0.947
CCAGACAGGTGAGAAGGTATCTCAGCCTCGATTA | -0.0686 | 0.015 | 0.26 | 0.0467 | 0.0793 | -0.219 | -0.183 | -0.56
TTTTGTAGATCAATAGAGGTTAAGAAAGTGCGCT | 1.27 | 0.945 | 0.869 | -0.0202 | 1.52 | 2.28 | -0.0563 | 0.777
ACTCGGAGGACCAAGGTCAGAGCTACGCCAGTGA | 2.9 | 2.35 | 2.61 | 0.197 | 2.03 | 2.44 | 1.17 | 0.899
AGAACGAGGGCACGCTGAGTTGATATCAGAGTAG | 1.18 | 2.05 | 2.32 | 2.08 | 1.32 | 1.89 | -0.269 | 1.71
TGTCAAAGTTCAAAGGTACCGTAAGTATCCACAC | 4 | 5.69 | 5.77 | 4.44 | 5.81 | 2.65 | -0.264 | 4.24
GCATATAGGTAATACAGGGTGAAAGTCCGATTGT | 0.685 | 0.386 | 0.492 | 0.439 | 0.917 | 3.38 | 0.41 | 0.239
ATATGTAGGTTACATCCGGGTCATTAAGGCTATG | 3.03 | 3.68 | 2.19 | 1.31 | 3.15 | 3.75 | 2.8 | 2.89
CCTTACGGGTCAAGGTTATAGTACGGGTGGTACG | 3.37 | 4.78 | 4.42 | 1.09 | 5.14 | 3.08 | 1 | 1.71
ACTAGTTAGTCAGCTGAGGTCACACACAATTCGG | 4.4 | 3.65 | 3.31 | 1.91 | 4.01 | 4.76 | 5.46 | 3.81
